Records with an inconclusive call do not appear. Where a call stands in place of a potency, no number is given. Calls of active or inactive are those of the source. Calls come from the whole dose curve; as a rule, active = well fitted inhibition curve with a large enough effect; inconclusive = small, poorly fitted or top-dose-only effect; inactive = no such curve, though single readings can be large or run the other way.
Potency is the fitted concentration of half-maximal effect.

This assay in a line: qHTS for Inhibitors of the Aldehyde Dehydrogenase Family (ALDH1A2, ALDH1A3, ALDH2, ALDH3A1) (AID 2061307). For potency: test system not described further here. Note: nearly all actives have a fitted effect of over 50% in size. The settings on record: ALDH inhibition qHTS; series mostly up to 50.3 µM. (qHTS replaces the single test concentration by a dilution series.)
As to `CCN1C(=O)c2ccccc2S(=O)c2ccc(C(=O)NCc3ccccc3Cl)cc21` (stereo not given), the Potency was 12.7 µM (active).
`Cn1nnnc1Sc1ncnc2n[nH]c(-c3ccccc3)c12`: the Potency result is “inactive”.
Under `C[S+](=O)([O-])c1ccc(-c2nnc3ccc(C(=O)NCCc4ccccc4F)cn23)cc1` stands “inactive”.
For `CSc1ccc(-c2csc(N3CCC(C(N)=O)CC3)n2)cc1`, the Potency was 4 µM (active).
With `Cc1c(P(=S)(c2ccccc2)c2ccccc2)[n+]2ccccc2n1C/C=C/c1ccc(Br)cc1`, the Potency result was “inactive”.
For `O=C(N/N=C/c1ccc(Sc2nc3ccccc3s2)o1)c1cccc(F)c1`, the Potency is 0.896 µM (active).
Regarding `Cc1nc2cc(NS(=O)(=O)c3cc(C(=O)O)ccc3C)ccc2o1`, the Potency is 12.6 µM (active).
As for `NS(=O)(=O)c1ccc(Nc2cn[nH]c2-c2cccc(-c3ccccc3)c2)cc1`, the Potency result is “inactive”.
As to `CN1CCC(CNCc2nccc3c(=O)[nH]c(COc4ccc(Cc5ccccc5)cc4)nc23)C1` (stereo not given), the Potency entry is “inactive”.
In the case of `O=C(c1cnc(N2CCCCC2)c2ccccc12)N1CCN(c2ccc(Cl)cc2)CC1` it was “inactive”.
Turning to `COc1ccc(-c2ccncc2)cc1OC`, the Potency entry is “inactive”.
Under `O=C(CSc1nc2ncccc2c(=O)n1-c1ccccc1)Nc1ccccc1` stands “inactive”; under `COc1ccc(CCNC(=O)c2ccc3nnc(-c4ccc([S+](C)(=O)[O-])cc4)n3c2)cc1`, “inactive”.
In the case of `COc1cccc(Nc2nc(C)c(C(=O)Nc3ccccc3)s2)c1`, the Potency result is “inactive”.
In the case of `O=C(Nc1ccc(CCO)cc1)c1ncoc1-c1ccccc1Cl` it was “inactive”; in that of `CNc1nc2c(s1)C(c1ccccc1Cl)CC(=O)N2` (stereo not given), 11.3 µM (active); in that of `COCCCn1c(SCC(=O)Nc2ccc(C(N)=O)cc2)nnc1-c1ccc(Cl)cc1`, 2.24 µM (active).
On to `COc1ccc(-n2ccc(C(=O)NC(C)(C)C)n2)cc1`, for which the Potency entry was “inactive”.
In the case of `COc1ccc(OC)c(NC(=O)c2cc(C3CC3)nc3c2c(C)nn3-c2ccc(C)cc2)c1` it was “inactive”.
In the case of `Fc1ccc(Cn2cnc3ccccc32)cc1Cl` it was 8.96 µM (active); in that of `COc1ccccc1C(=O)Nc1nnc(SCc2cc(=O)c3ccccc3[nH]2)s1`, 3.98 µM (active); in that of `O=C([C@H](NS(=O)(=O)c1ccc2[nH]c(=O)ccc2c1)c1ccc(F)cc1)N(Cc1ccco1)Cc1cccs1`, 25.2 µM (active).
In the case of `O=C(N/N=C/c1ccc(Sc2ccccn2)s1)c1cccc(F)c1`, the Potency is 15.9 µM (active).
As to `O=C(Cn1nc2c(cc1=O)CCCC2)Nc1nc(-c2ccc3c(c2)OCO3)cs1`, the Potency entry was “inactive”.
In the case of `COc1cc(O)c(C(CC(=O)N2CC(C)CC(C)C2)c2cccc(NS(C)(=O)=O)c2)c(OC)c1` (stereo not given) it was 3.66 µM (active); in that of `O=C(Nc1cc(C(F)(F)F)ccc1Cl)c1nc2ccccc2nc1N1CCCCC1`, “inactive”.
In the case of `O=C(Nc1ccc(N2CCCCC2)nc1)c1cccs1` it was 5.04 µM (active); in that of `COc1ccccc1Nc1ccc2c(O)cc(S(=O)(=O)O)cc2c1`, 31.6 µM (active).
For `Nc1nc2c(s1)C(c1ccc(F)cc1Cl)CC(=O)N2` (stereo not given), the Potency is 4 µM (active).
`COc1ccc(-n2c(C)c(C(C)=O)c3cc(OC(=O)c4ccccc4OC(C)=O)ccc32)cc1`: the Potency result is “inactive”.
For `CC1=C[C@@H](CNC(C)C)[C@H](C(C)C)C[C@H]1Cc1nnc(-c2ccncc2)o1`, the Potency result is “inactive”.
With `COC(=O)c1ccc2c(c1)CCN2C(=O)c1cnn(-c2ccccc2)c1`, the Potency entry was “inactive”.
On to `NC(=O)c1cccc2c1CCCN2C(=O)c1csc(-c2ccc(Cl)cc2)n1`, for which the Potency entry is “inactive”.
With `COc1ccc(Nc2nc(N3CCCC3)nc(N3CCOCC3)n2)cc1`, the Potency result was “inactive”.
For `NCC(=O)Nc1ccc2c(c1)Oc1cc(NC(=O)CN)ccc1C21OC(=O)c2ccccc21`, the Potency entry was “inactive”.
Consider `COc1ccc(-n2ncc3c2CCCC3NC(=O)c2cccc(OC(F)(F)F)c2)cc1` (stereo not given), for which the Potency is 12.6 µM (active).
Consider `COc1ccc(Cl)cc1Nc1cc(C)nc2nc(-c3ccccc3C)nn12`, for which the Potency result is “inactive”.
As for `O=C(Nc1cccnc1Cl)c1cc(-c2cccc(Cl)c2)on1`, the Potency result was “inactive”.
On to `COc1ccc(NC(=O)Cn2ncc3ccccc3c2=O)cc1S(=O)(=O)N1CCOCC1`, for which the Potency result was “inactive”.
Regarding `Cc1ccccc1C(=O)c1no[n+]([O-])c1C(=O)c1ccccc1C`, the Potency is 10 µM (active).

These data come from PubChem BioAssay (NCATS).
